Source: PubChem BioAssay AID463173 (ICCB-Longwood Screening Facility, Harvard Medical School, 2010)
The campaign covered roughly 52,000 compounds. About 4,300 (8.3%) were called active. No stated cut-off is given here; in the data, active means survival mostly below about 52% (no sharp cut-off); inactive means mostly above about 56%. What follows is part of a selection rich in actives, with near analogues and random picks from the rest.

tested on: DeltatarO mutant; assay: S. aureus survival, RN4220 and DeltatarO strains – OD600, teichoic acid synthesis inhibitors, primary screen (AID 463173); details: S. aureus RN4220 wild type/DeltatarO growth, OD600, 18 h, hits give low values, screened at 18.75 µg/mL (by protocol)

| SMILES | survival |
| --- | --- |
| Clc1ccccc1OCCSc1nnc(-c2cccs2)o1 | 43% (inactive) |
| COc1ccc(-c2nc(C(=O)Nc3cccc(C(C)=O)c3)nn2-c2ccc(Cl)cc2)cc1 | 99% (inactive) |
| CCOCCc1nn2c(=O)cc(COC(=O)c3cccc(C)c3)nc2s1 | -5% (active) |
| CCOc1cc(C#N)c(NC(=O)c2ccc(OC)c(S(=O)(=O)N3CCCC3)c2)cc1OCC | 52% (inactive) |
| O=S(=O)(NC1CCCCC1)c1cc(Cl)ccc1Cl | 96% (inactive) |
| CCCCNC(=O)C1CCN(S(=O)(=O)c2ccc3c(ccn3CC)c2)CC1 | 99% (inactive) |
| CCOC(=O)c1c(NC(=O)c2cc3ccccc3c(=O)o2)sc2c1CCC(C)C2 (stereo not drawn) | 129% (inactive) |
| COc1cc2c(cc1OC)C1=C(C#N)CN(C3CCCCC3)CN1CC2 | 83% (inactive) |
| CCSc1nc(-c2ccc(Cl)cc2)nc2c1Cc1c(CO)cnc(C)c1O2 | 39% (active) |
| COc1ccc(OC)c(Nc2c3c(nc4ccccc24)CCC3)c1 | 94% (inactive) |
| CN(C)c1ccc(C(CNC(=O)c2ccccc2)N2CCc3ccccc32)cc1 (stereo not drawn) | 115% (inactive) |
| CC(=O)N1CCc2cc(S(=O)(=O)C(C)CC(=O)Nc3ccc(Br)c(C)c3)ccc21 (stereo not drawn) | -5% (active) |
| O=C(Nc1cccc(OC(=O)c2ccco2)c1)c1ccccc1 | 58% (inactive) |
| COc1ccc(CC(=O)NC2CC(=O)N(c3ccc(C)c(C)c3)C2)cc1OC (stereo not drawn) | 63% (inactive) |
| Cc1nn2c(=O)cc(COC(=O)c3ccccc3NC(=O)c3ccccc3C)nc2s1 | 104% (inactive) |
| Cc1ccccc1Cn1c(=O)n(CCCCC(=O)NCc2ccccc2Cl)c(=O)c2ccccc21 | 93% (inactive) |
| Cc1cccc(N(CC(=O)Nc2cccc(Cl)c2C)S(C)(=O)=O)c1C | 61% (inactive) |
| CCOC(=O)c1cc2c(=O)n3ccccc3nc2n(CC2CCCO2)c1=NC(=O)c1cc(C)cc(C)c1 (stereo not drawn) | 44% (active) |
| Fc1ccc([C@@H]2Nc3ccccc3[C@@H]3C=CC[C@@H]32)cc1 | 56% (inactive) |
| COc1ccc(C)cc1NC(=O)CCNS(=O)(=O)c1cccc2nonc12 | 43% (active) |
| Cc1ccc(C)c(Nc2nn3c(=O)c4ccc(C(=O)NCc5ccccc5)cc4nc3s2)c1 | 55% (inactive) |
| O=C(COc1ccccc1)N(Cc1cccnc1)c1nc2c(F)cc(F)cc2s1 | 84% (inactive) |
| CCOc1cc(C(=O)Nc2ccc3c(c2)n(C)c(=O)c(=O)n3C)cc(OCC)c1OCC | 84% (inactive) |
| CCOc1ccc(CCNC(=O)CCSCc2cccc(Cl)c2)cc1OCC | 81% (inactive) |

| SMILES | survival |
| --- | --- |
| C=C(C)Cn1c(SCC(=O)c2ccccc2)nc2sc3c(c2c1=O)CCCC3 | 69% (inactive) |
| CCOC(=O)c1[nH]c(C)c(CCC(=O)NCc2cccc(Cl)c2)c1C | 76% (inactive) |
| Cc1ccc2c(=O)cc(C(=O)Nc3nc4ccc(Cl)cc4s3)oc2c1C | 39% (active) |
| CCOc1ccccc1OCCCCn1c(-c2ccc(Cl)cc2)nc2ccccc2c1=O | 45% (inactive) |
| COc1ccccc1Nc1ncc(C(=O)Nc2ccc(OC)c(OC)c2)c2ccccc12 | 43% (active) |
| Cc1ccc(CNC(=O)c2nc(SCc3ccc(F)cc3)ncc2Cl)cc1 | 71% (inactive) |
| COc1ccc(CC(=O)NCCc2csc(-c3ccc(C(F)(F)F)cc3)n2)cc1 | -5% (active) |
| CCC(=O)OCCCNc1nc(-c2ccc(Cl)cc2)nc2ccccc12 | -2% (active) |
| CCc1c(C)nc2nncn2c1NCc1ccc(OC)cc1 | 85% (inactive) |
| Cc1ccc(C)c(N2CCN(CCCNC(=O)c3cnn(-c4ccccc4)c3C3CCN(C(=O)OC(C)(C)C)CC3)CC2)c1 | 104% (inactive) |
| CC(C)(C)NC(=O)c1cnn(-c2ccccc2)c1C1CCN(C(=O)OC(C)(C)C)CC1 | 78% (inactive) |
| CCCCN(C)C(=O)Cn1ncc2c([nH]c3ccc(C)cc32)c1=O | 70% (inactive) |
| Cc1ccccc1CS(=O)(=O)Cc1ccc(C(=O)NCc2ccc(F)cc2)o1 | 47% (active) |
| C[C@H](NC(=O)OC(C)(C)C)c1nnc(SCc2ccc(Cl)cc2Cl)o1 | 54% (inactive) |
| CC(Oc1ccccc1F)C(=O)N1CCC(c2nc3ccccc3o2)CC1 (stereo not drawn) | -1% (active) |
| CCOc1ccc(S(=O)(=O)N(CC(=O)Nc2ccc(OC)c(Cl)c2)c2ccccc2)cc1 | 75% (inactive) |
| Cc1ccc(CCNC(=O)CCCn2c(=O)c3ccccc3n(Cc3ccccc3C)c2=O)cc1 | 88% (inactive) |
| Cc1cc(F)ccc1S(=O)(=O)NCC(c1ccco1)S(=O)(=O)c1cccs1 (stereo not drawn) | 118% (inactive) |
| COc1cccc(-n2c(-c3ccco3)nc3c(cnn3-c3ccc(Cl)cc3)c2=O)c1 | 113% (inactive) |
| CCCn1ccc2c(OCC(=O)Nc3ccc(C(F)(F)F)cc3)cccc2c1=O | 75% (inactive) |
| COc1ccc(NC(=O)CC2C(=O)N(c3ccccc3)C(=O)N2CCc2sccc2C)cc1 (stereo not drawn) | 65% (inactive) |
| COc1ccc2c(c1)c1c(c(=O)n(Cc3ccccc3)c(=O)n1CC(=O)Nc1ccccc1F)n2C | 109% (inactive) |
| CN(C)S(=O)(=O)c1ccc(S(=O)(=O)N(CC(=O)Nc2ccccc2)C2CC2)cc1 | 94% (inactive) |
| Cc1cc(C)cc(N2CCn3c2nc2c3c(=O)n(CCc3ccccc3)c(=O)n2C)c1 | 89% (inactive) |

| SMILES | survival |
| --- | --- |
| CCc1ccc(CNC(=O)c2cc(-c3ccc(Cl)s3)nc3ccccc23)cc1 | 83% (inactive) |
| CCc1cccc(N2C(=O)CSC23C(=O)Nc2ccccc23)c1 (stereo not drawn) | 85% (inactive) |
| CCCOc1cccc(C2c3c(oc4ccc(F)cc4c3=O)C(=O)N2c2nc(C)c(C(C)=O)s2)c1 (stereo not drawn) | 65% (inactive) |
| CCc1ccc(S(=O)(=O)Nc2cc3c(C(=O)OCc4ccccc4)c(C)oc3c3ccccc23)cc1 | 60% (inactive) |
| Cc1ccc(NC(=O)CSc2nc(=O)cc(N)n2-c2ccccc2)cc1 | 87% (inactive) |
| COc1ccccc1NC(=O)c1cccc(S(=O)(=O)N2CCCCCC2)c1 | 40% (active) |
| Cc1ccc(S(=O)(=O)C2(C(=O)Nc3ccc(C(C)C)cc3)CC2)cc1 | 19% (active) |
| COc1ccc(NC(=O)c2c(C)oc3ccc(O)c(CN4CCCC4)c23)cc1Cl | 80% (inactive) |
| Cc1cccc(C(=O)N2CCc3cc(CNC(=O)c4cc5ccccc5[nH]4)ccc32)c1 | 81% (inactive) |
| CCN(CCCNC(=O)c1cc2cc3ccc(C)cc3nc2s1)c1ccccc1 | 126% (inactive) |
| COc1ccc2cc(CNc3ccccc3)c(=O)n(CC(=O)Nc3ccc(C(C)=O)cc3)c2c1 | 68% (inactive) |
| CCCOc1ccc(C2c3c(-c4c(C)cc(C)cc4O)n[nH]c3C(=O)N2CCO)cc1 (stereo not drawn) | 73% (inactive) |
| CCC1CCCCN1Cc1cn2c(-c3ccc(Br)cc3)nnc2s1 (stereo not drawn) | 80% (inactive) |
| NNC(=O)C1CCN(S(=O)(=O)c2ccccc2N)CC1 | 95% (inactive) |
| Cc1ccc(NC(=O)c2cnc3sc(N4CCOCC4)nn3c2=O)cc1N(C)C | 80% (inactive) |
| Cc1c(C(=O)O)oc2c1-c1nn(Cc3ccc(Cl)cc3)cc1CC2 | 89% (inactive) |
| CCOC(=O)c1c(NC(=O)c2cc(=O)c3ccc(C)cc3o2)sc(C)c1C | 100% (inactive) |
| Cc1ccc(SCCNC(=O)CN(c2cccc(C)c2C)S(C)(=O)=O)cc1 | 57% (inactive) |
| O=C(Nc1ccc(Cl)cc1)c1ccc2oc(=O)n(Cc3ccccc3)c2c1 | 67% (inactive) |
| CCc1ccc(-n2c(=O)c3ccc(C(=O)NCCc4ccccc4)cc3n(CC(N)=O)c2=O)cc1 | 86% (inactive) |
| Cc1sc2ncn(CC(=O)N(C)c3ccc(Br)cc3)c(=O)c2c1S(=O)(=O)N1CCC(C)CC1 | 70% (inactive) |
| CCC(=O)N1CCc2cc(OC)c(OC)cc2C1COc1ccc2c(C)cc(=O)oc2c1 (stereo not drawn) | 136% (inactive) |
| Cc1cc(C(=O)N2CCN(c3ccccc3)CC2)c2c(C)nn(-c3cccc(F)c3)c2n1 | 91% (inactive) |
| CC(=O)N1CCCc2cc(S(=O)(=O)N3CCC(C(=O)NC4CCCCC4)CC3)ccc21 | 94% (inactive) |

| SMILES | survival |
| --- | --- |
| Cc1ccc(CNC(=O)c2ccc3c(c2)N(Cc2cccc(Cl)c2)C(=O)CS3)cc1 | 40% (active) |
| COC(=O)CN(c1ccccc1Cl)S(C)(=O)=O | 52% (inactive) |
| CCC(=O)N1CCc2cc(S(=O)(=O)NCCC(=O)NC(C)c3ccccc3)ccc21 (stereo not drawn) | 85% (inactive) |
| CCOC(=O)c1c(-c2ccccc2)csc1NC(=O)c1cc(-c2cccc(Cl)c2)on1 | 59% (inactive) |
| CCc1ccc(CN2C(=O)c3ccccc3C2C(=O)NC2CCCCCC2)cc1 (stereo not drawn) | 75% (inactive) |
| CCOc1ccc(-n2c(=O)c3c(C)c(C)sc3n(Cc3ccccc3C)c2=O)cc1 | 85% (inactive) |
| Cc1c(Cl)ccc2sc(N3CCN(C(=O)CCS(=O)(=O)c4ccc(F)cc4)CC3)nc12 | 0% (active) |
| CC(=O)N1c2ccc(S(=O)(=O)NCC3CCC(C(=O)NCCC(C)C)CC3)cc2CC1C (stereo not drawn) | 102% (inactive) |
| COc1ccc(OC)c(NC(=O)CSc2ccc(-c3sc(C)nc3C)nn2)c1 | 83% (inactive) |
| CC(=O)Nc1nonc1-c1nnc(SCC(=O)Nc2ccc(C)c(Cl)c2)n1-c1ccccc1 | 49% (inactive) |
| Cc1cccc(-n2c(SCc3nc(-c4ccccc4C)no3)nnc2-c2ccccc2)c1 | 74% (inactive) |
| CCN(CC)c1ccc2cc(-c3nc(-c4cccs4)no3)c(=O)oc2c1 | 83% (inactive) |
| Cc1ccc(C)c(N2CCN(Cc3csc(C)c3)CC2)c1 | 119% (inactive) |
| CCc1cc(=O)[nH]c(SCc2nc(-c3ccc(C(F)(F)F)cc3)no2)n1 | 32% (active) |
| CCCSc1ncc(Cl)c(C(=O)Nc2sc3c(c2C(N)=O)CCCC3)n1 | 46% (active) |
| CCOC(=O)c1c(NC(=O)/C=C/c2ccc(Cl)cc2)sc2c1CCC(C)C2 (stereo not drawn) | 44% (active) |
| CCc1ccc(NC(=O)C(=O)NCCc2csc(-c3ccc(C(F)(F)F)cc3)n2)cc1 | 99% (inactive) |
| O=C(Cn1c(=O)oc2cc(S(=O)(=O)NCc3ccccc3)ccc21)Nc1cccc(F)c1 | 78% (inactive) |
| COc1ccc2[nH]c(=O)c(CN(Cc3ccco3)C(=S)NC3CCCCC3)cc2c1 | 77% (inactive) |
| CCCCOC(=O)c1ccc(NC(=O)Cc2coc3c(C)c(C)ccc23)cc1 | 79% (inactive) |
| Cc1ccc2[nH]c(C)cc(=S)c2c1 | 45% (active) |
